Results filed as inconclusive are left out. Activity calls are given as the source filed them. The call rests on the fitted dose curve; in most records, active means well fitted cell-killing curve with a large enough effect; inconclusive means small, poorly fitted or top-dose-only effect; inactive means no such curve, though single readings can be large or run the other way.
assay: qHTS of pediatric cancer cell lines to identify multiple opportunities for drug repurposing: Primary screen for Saos-2 cells (AID 1347097); conditions: Saos-2 viability, CellTiter-Glo ATP luminescence, 48 h; series mostly up to 46 µM; activity change, negative = cytotoxic: at the top concentration; further: nearly all actives have a fitted effect of over 40% in size
From the text: Drug repurposing or repositioning has been offered as a strategy for drug development in oncology programs. This approach has special potential for childhood cancers and other rare or orphan diseases, where the expected return on new drug development has been a disincentive to pharmaceuticals. […] In this project we exploit the poly-pharmacology of drugs to discover new indications via phenotypic screening of a panel of 19 well-characterized cell lines derived from solid tumors seen in children and adolescents. The goal is to identify approved drugs with previously unrecognized anticancer properties that has the potential to reveal new mechanisms and biological processes involved in carcinogenesis or drug resistance. We employed a titration-based paradigm (quantitative high-throughput screening or qHTS), where all compounds were tested at multiple concentrations for their effect on cell viability. Concentration-response curves (CRCs) were derived directly from the primary screen, and both potency and efficacy values were used to identify compounds with robust bioactivity profiles. We screened the NIH Chemical Genomics Center (NCGC) Pharmaceutical Collection (NPC) and Mechanism Interrogation Plate (MIPE) small molecule collections of approved and investigational compounds against these cell lines; and measured metabolically active cells after 48 hours of compound treatment as a proxy for cell viability. […] Assay Submitter: Nathalia J. Martinez, National Center for Advancing Translational Sciences, National Institutes of Health, Rockville, MD, USA; email: natalia.martinez@nih.gov Shen, M et al. Quantitative high-throughput phenotypic screening of pediatric cancer cell lines identifies multiple opportunities for drug repurposing. Oncotarget 2017 Dec 19;9(4):4758-4772. PMID 29435139.
The cells were obtained from University of North Carolina (UNC), Pediatric Preclinical Testing Program (PPT), and Coriell Institute (CI). qHTS cell viability assay: Cells were assayed in growth media at a density of 500-1,000 cells/well. Five microliters of cells were dispensed into 1,536-well, white, solid-bottom, TC-treated plates (Greiner Bio One) using a multidrop dispenser and incubated at 37 degrees C, 5% CO2, under a humidified atmosphere for 5 hours. Twenty-three nanoliters of compounds and controls (neutral control DMSO or positive control bortezomib at final concentration of 2.3 µM) were subsequently transferred by Kalypsys pintool. For primary screens, the MIPE collection was tested at 11-point dilutions (final concentrations range from 0.78 nM to 46 µM) and the NPC collection at 8-point dilutions (final concentrations range from 0.59 nM to 46 µM). Compounds tested in follow-up screens were assayed at 11-point dilutions. Cells were incubated for 48 hours, followed by addition of 3 µL of CellTiter-Glo (Promega). After a 15 min incubation at room temperature, samples were analyzed for luminescence intensity using a ViewLux High-throughput CCD imager equipped with clear filters.
On the % scale 0 is the no-effect control and ±100 the full control effect; potency means the concentration at half of the fitted maximal effect.

SMILES	activity change, negative = cytotoxic	Potency
CCOC(=O)O[C@]1(C(=O)OCCl)CC[C@H]2[C@@H]3CCC4=CC(=O)C=C[C@]4(C)[C@H]3[C@@H](O)C[C@@]21C	-5.26% (inactive)	–
Cc1nc2n(c(=O)c1CCN1CCC(C(=O)c3ccc(F)cc3)CC1)CCS2	10.8% (inactive)	–
CC(C)C(=O)Nc1cccc(C2CN3CCSC3=N2)c1 (stereo not given)	-15.6% (inactive)	–
COCCOCC(OC)OC	-0.791% (inactive)	–
CCO[C@H](Cc1ccc(OCCc2ccc(OS(C)(=O)=O)cc2)cc1)C(=O)O	-2.73% (inactive)	–
O=C1CC(c2ccc(Cl)cc2)CC(=O)N1	30.7% (inactive)	–
CC(=O)N[C@@H](CCC(N)=O)C(=O)O	-1.03% (inactive)	–
C#CC(C)(CC)OC(=O)c1ccccc1C(=O)O (stereo not given)	13.7% (inactive)	–
CO/N=C(\C(=O)O)c1csc(NC(=O)CCl)n1	18.1% (inactive)	–
COc1ccccc1N1CCN(CC(O)COc2cc(OC)c(OC)c(OC)c2)CC1 (stereo not given)	15.6% (inactive)	–
C1=CC2C3C=CC(C3)C2C1 (stereo not given)	5.52% [at 92.7 µM] (inactive)	–
CCCCC(CC)COC(=O)c1ccccc1C(=O)O (stereo not given)	11.8% [at 92.7 µM] (inactive)	–
NC(=O)NS(=O)(=O)c1ccc(Cl)cc1	21.1% (inactive)	–
CN1N=C(C(N)=O)CCC1=O	12.3% (inactive)	–
Nc1nc(=O)n([C@@H]2O[C@H](CO)[C@@H](O)[C@@H]2F)cc1I	0.847% (inactive)	–
CCOc1c(N2CCOCC2)cnn(C)c1=O	11.5% (inactive)	–
CN(C)[C@@H]1C(=O)C(C(N)=O)=C(O)[C@@]2(O)C(=O)C3=C(O)c4c(O)cccc4C[C@H]3C[C@@H]12	-6.54% (inactive)	–
Cc1onc(-c2ccccc2)c1C(=O)Cl	-4.44% (inactive)	–
Cc1onc(-c2c(Cl)cccc2Cl)c1C(=O)Cl	18.3% (inactive)	–
CCC(C(=O)OCCN1CCOC(c2ccccc2)C1C)c1ccccc1 (stereo not given)	-17.7% (inactive)	–

SMILES	activity change, negative = cytotoxic	Potency
CN(CC1(C)CCCO1)S(=O)(=O)c1ccc(Cl)c(S(N)(=O)=O)c1 (stereo not given)	23.2% (inactive)	–
Cc1ccc(Cl)c(OCC(O)CNC(C)(C)C)c1 (stereo not given)	-6.15% (inactive)	–
O=C1NC(c2ccccc2)(c2ccccc2)C(=O)N1COP(=O)(O)O	32.9% (inactive)	–
Cc1cc(O)c2c(O)c3c(O)cccc3cc2c1	1.85% (inactive)	–
Cc1ccc(C(C)OC(=O)C2(C)CCC(C(=O)O)C2(C)C)cc1 (stereo not given)	-10.1% (inactive)	–
CCCCCCCCCCCCCCCCCCNC(=O)OC1CCN(C(=O)OC[C@H](COC(=O)N(Cc2cccc[n+]2CC)C(=O)c2ccccc2OC)OC)CC1	–	23.7 µM (active)
CC(CCc1ccc2c(c1)OCO2)NN (stereo not given)	-1.31% (inactive)	–
NS(=O)(=O)c1cc(C(=O)NN2C[C@H]3[C@H]4CCC(C4)[C@H]3C2)ccc1Cl	-2.48% (inactive)	–
Nc1cccc2c(N)cccc12	–	27.3 µM (active)
Cc1ccc(CCn2c3c(c4cc(Cl)ccc42)CN(C)CC3)cn1	-5.76% (inactive)	–
OCc1cccnc1	-14.6% (inactive)	–
COc1cc(C=O)ccc1O	10.9% (inactive)	–
CC(C)OC(=O)c1cc2c(OCC(O)CNC(C)(C)C)cccc2[nH]1 (stereo not given)	-15.7% (inactive)	–
O=C1NCCN1CCN1CCC(c2cn(-c3ccc(F)cc3)c3ccc(Cl)cc23)CC1	–	21.1 µM (active)
CC(=O)[C@@]1(O)CC[C@H]2[C@@H]3C[C@H](C)C4=CC(=O)CC[C@]4(C)[C@H]3CC[C@@]21C	-22.5% (inactive)	–
O=C(O)Cn1c(=O)n(Cc2ccc(Br)cc2F)c(=O)c2ccc(Cl)cc21	5.15% (inactive)	–
CCN(CC)CC(=O)Oc1ccc(NC(C)=O)cc1	19.8% (inactive)	–
CN(C)C(=O)CNC(=O)Cc1ccccc1	-25.2% (inactive)	–
CC[N+]1(CC)CCC(=C(c2ccccc2)c2ccccc2)C1C (stereo not given)	-18.6% (inactive)	–
CCC(=O)Oc1ccc2c(c1)CC[C@@H]1[C@@H]2CC[C@@]2(C)[C@H]1C[C@@H](OC(=O)CC)[C@@H]2OC(=O)CC	19.9% (inactive)	–
